Experimental data published in PubChem BioAssay AID614 (Sanford-Burnham Center for Chemical Genomics, 2007).
Hit rate of the full screen: of about 21,000 compounds, fewer than 10 were called active.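 The calls were made as follows: active = inhibition above 50% at the 20 µM single-dose screen; inactive = the rest.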 These entries were drawn from the full list.

Each compound was assayed against Alkaline phosphatase, tissue-nonspecific isozyme (Homo sapiens) (UniProt P05186) (assay: human TNAP enzyme inhibitors, primary screen, biochemical, colorimetric, phosphate release readout (AID 614)). Conditions: purified TNAP, pNPP, malachite green phosphate absorbance; at 20 µM; hits give high values.
Alkaline phosphatase, tissue-nonspecific isozyme (Homo sapiens), sequence (P05186 whole entry, looked up): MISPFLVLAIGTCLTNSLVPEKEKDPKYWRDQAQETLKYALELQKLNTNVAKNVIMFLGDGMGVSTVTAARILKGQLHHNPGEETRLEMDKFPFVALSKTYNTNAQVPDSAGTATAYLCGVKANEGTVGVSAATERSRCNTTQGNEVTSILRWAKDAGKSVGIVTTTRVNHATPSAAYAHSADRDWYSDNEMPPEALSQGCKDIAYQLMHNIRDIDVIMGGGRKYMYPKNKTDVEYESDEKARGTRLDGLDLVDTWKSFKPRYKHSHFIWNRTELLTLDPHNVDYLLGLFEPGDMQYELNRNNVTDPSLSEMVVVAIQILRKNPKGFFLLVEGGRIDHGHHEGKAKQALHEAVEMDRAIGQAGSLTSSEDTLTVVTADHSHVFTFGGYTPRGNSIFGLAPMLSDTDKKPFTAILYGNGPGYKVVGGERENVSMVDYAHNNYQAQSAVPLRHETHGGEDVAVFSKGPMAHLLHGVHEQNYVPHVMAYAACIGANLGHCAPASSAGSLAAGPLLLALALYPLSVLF

inhibition, inactive:
CC(=O)Nc1cccc2c1[n+]([O-])c(C)c(C)[n+]2[O-] 2.9%
N#CCCN(CCC#N)c1nnc(-c2ccccc2)s1 0%
COc1ccc(Cn2cccc(NC(=O)Nc3ccc(C#N)cc3)c2=O)cc1 10.4%
CCOC(=O)CNC(=O)CSc1nnc(COc2ccc(Cl)cc2)n1CC 10.6%
CCc1nnc(NC(=O)c2nc3nccc(C)n3n2)s1 -4.2%
CNC(=O)c1cc2c(ccc3ccccc32)oc1=N 5.2%
CCN(c1ccccc1)S(=O)(=O)c1cccc(C(=O)O)c1 1.1%
CN(C)c1nc2n(c(=O)n1)CCO2 -3%
COc1ccccc1NC(=O)C1=C(C)NC2=C(C(=O)CCC2)C1c1ccc(C)o1 (stereo not drawn) -1.3%
C=CCc1cccc2cc(C(=O)N3CCN(C(=O)OCC)CC3)c(=O)oc12 5.5%
CC1Cc2ccccc2N1C(=O)CSc1nnc(-c2ccc(S(=O)(=O)N3CCCCC3)cc2)o1 (stereo not drawn) 12.2%
O=c1oc2c(CN3CCCCC3)c(O)ccc2c2c1CCCCC2 8.2%
CCn1c(SCC(=O)Nc2cc(C)c(Cl)cc2OC)nnc1-c1ccco1 10.5%
O=C(NC1CCCCC1)n1c(=O)oc2cc(S(=O)(=O)N3CCCCC3)ccc21 6.7%
Cn1c(SCC(=O)OC2CCCCC2)nnc1-c1ccc(S(=O)(=O)N2CCCC2)cc1 10.3%
O=C(NCc1cn2ccsc2n1)Nc1cccc(Cl)c1 0.5%
CCC1(C)N(O)C(C)(C)C(c2ccc(OC)cc2)=[N+]1[O-] (stereo not drawn) 8.5%
CCc1c(O)nc(SCC(=O)N2CCCCC2)n(-c2ccccc2C)c1=O 2.1%
Cc1ccc(C(C(=O)NCc2ccco2)N(CC2CCCO2)C(=O)Cn2nnc3ccccc32)cc1 (stereo not drawn) 8.3%
CC(C)=C(NC(=O)c1ccco1)C(=O)NCCc1nc2ccccc2[nH]1 9.6%
O=C(O)CCC(=O)N(Cc1ccco1)c1nc(-c2ccccc2)cs1 7.9%
COC(=O)COc1ccc(S(=O)(=O)Nc2ccc(NC(C)=O)cc2)cc1 11.9%
CCc1cccc(C)c1NC(=O)CSc1nnc(-c2ccco2)n1N 7.1%
C/C(O)=C\c1nc(=O)c2c(C)cc(C)nc2n1-c1ccccc1 10.5%
COc1ccccc1N1CCN(C(=O)c2ccc(S(=O)(=O)N3CCCCC3)cc2)CC1 11.7%
Cc1ccc(C(C)C)c(OCc2nnc(SCC(=O)Nc3nccs3)n2C)c1 -5.7%
NC(=O)C1CCN(C2OC(=O)c3ccccc32)CC1 (stereo not drawn) 0%
O=C(CSc1nnnn1-c1ccc2c(c1)CCC2)Nc1ccc2c(c1)OCCO2 -0.8%
O=C(CNCCO)NC12CC3CC(CC(C3)C1)C2 0%
Cc1nc(NC(CC(C)C)C(=O)O)c2nc(C)oc2n1 (stereo not drawn) -15%
O=C1c2oc3ccc(Br)cc3c(=O)c2C(c2cccc(F)c2)N1CCO (stereo not drawn) 10.1%
CC(C)C(=O)N1CCN(CCN=CC2=C(O)CC(c3ccco3)CC2=O)CC1 (stereo not drawn) 2.1%
CCOC(=O)c1c(NC(=O)CSc2nnc(C)c(=O)[nH]2)sc2c1CCC2 10.5%
COC(=O)C(NC(C)=O)(Nc1nc2c(s1)CCCC2)C(F)(F)F (stereo not drawn) 10.6%
CC1Cc2ccccc2N1C(=O)CSc1nc2ccccc2o1 (stereo not drawn) 14%
CCCn1c(SCC(N)=O)nnc1C(C)C 3.8%
COC(=O)CNC(=O)c1ccc2c(c1)S(=O)(=O)c1ccccc1C2=O 14.1%
O=C(Oc1ccccc1)c1ccc2nccnc2c1 8.8%
CC(Sc1nncs1)C(=O)NCc1ccc2c(c1)OCO2 (stereo not drawn) 18.9%
C=CCn1c(C2CC(=O)N(c3ccc(C)cc3)C2)nc2ccccc21 (stereo not drawn) 8.4%
c1ccc2c(CNn3cnnc3)cccc2c1 4%
O=c1cc(CSc2ccc(Cl)cc2)nc(N2CCOCC2)[nH]1 -11.8%
CCCc1nc2c3cnn(-c4cccc(Cl)c4)c3ncn2n1 -13.7%
Cn1c(=O)c2c(nc(OCc3cccnc3)n2Cc2ccccc2)n(C)c1=O 0%
O=C(CCCC(=O)N(CC(=O)NC1CCCC1)Cc1ccccc1Cl)Nc1ccccn1 10.7%
CC12C(=O)N(n3cnnc3)C(=O)C1C1C=CC2C1 (stereo not drawn) -18.4%
Cn1cnc2c1c(=O)n(Cc1c(Cl)cccc1Cl)c(=O)n2C 7.6%
COc1ccc(-n2c(C)nc3c(cnn3-c3ccccc3)c2=O)cc1 -8.2%
CC(=O)Nc1ccc(S(=O)(=O)N2CCCC2C(=O)O)cc1 (stereo not drawn) 10.8%
COCCn1nnnc1C(c1ccccc1Cl)N1CCN(c2ccccc2OC)CC1 (stereo not drawn) 8.5%
CC(Cc1cccs1)NC(=O)NC1CCCCC1 (stereo not drawn) 10%
CS(=O)(=O)N(CC(=O)N1CCN(c2cccc(Cl)c2)CC1)c1ccccc1 0%
O=C(CSc1nnc(-c2cccnc2)n1Cc1ccco1)c1ccc(Cl)cc1 8.1%
CCN1C(=O)/C(=C\N2CCN(c3ccccc3)CC2)SC1=S 10.1%
O=C(Nc1c(-c2ccccc2)nc2c(Br)cc(Br)cn12)c1ccco1 9.2%
Cc1ccc(C2(c3ccc(C)cc3)NC(=O)N(Cc3c(C)noc3C)C2=O)cc1 -2%
COC(=O)[C@H](C)NC(=O)Nc1ccc(OC(F)(F)F)cc1 4.2%
Cc1csc(NC(=O)CN2CCCCCC2)n1 14.8%
COc1ccc(-c2nc3n(c2Br)CCC3)cc1 0%
CCOC(=O)N1CCN(C(=O)C2CCN(S(C)(=O)=O)CC2)CC1 -0.3%
O=S(=O)(NCc1ccccn1)c1ccc(Br)s1 -2.3%
COCCNC(=O)CN(C(=O)CCC(=O)Nc1cc(C)on1)c1ccc(C)cc1C 14.4%
CN1CCN(S(=O)(=O)c2ccc(NC(=O)C3CCCO3)cc2)CC1 (stereo not drawn) 11.5%
